# PubChem BioAssay (NCATS)
# Several values for one entry are separate records, joined by “and”; a condition that tells them apart may be missing. Equal entries are not always repeated. Records with an inconclusive call do not appear. Activity calls are given as the source filed them. Calls follow the shape of the full dose curve.
# Assay: Cytotoxicity counterscreen for inhibitors of SARS-CoV-2 cell entry (AID 1645845); also: nearly all actives have a fitted effect of over 50% in size; as to activity change, negative = cytotoxicity: % is scaled to controls: 0 for no effect and ±100 for the full control effect
# Details: cell viability (SARS-CoV-2 entry assay cells); series mostly up to 57.1 µM; activity change, negative = cytotoxicity: at the top concentration
# Method in brief: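 HEK293-ACE2 cells (Expi293F stably expressing human ACE2) seeded overnight, then compound for 1 h plus 48 h at 37C. Viability as ATP content by luminescence; normalized to wells with cells and media-only wells.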
# Potency is read from the fitted curve at half-maximal effect.
SMILES,outcome,Potency,"activity change, negative = cytotoxicity"
CNC(C)C(O)c1ccccc1 (configuration not stated),inactive,–,–
COc1cc(CNC(=O)CCCC/C=C/C(C)C)ccc1O,–,inactive,–
CO[C@H](C(=O)[C@@H](O)[C@@H](C)O)C1Cc2cc3cc(O[C@H]4C[C@@H](O[C@H]5C[C@@H](O)[C@H](O)[C@@H](C)O5)[C@@H](O)[C@@H](C)O4)c(C)c(O)c3c(O)c2C(=O)[C@H]1O[C@H]1C[C@@H](O[C@H]2C[C@@H](O[C@H]3C[C@](C)(O)[C@H](O)[C@@H](C)O3)[C@H](O)[C@@H](C)O2)[C@H](O)[C@@H](C)O1 (some centres not stated),–,–,-2.89% (inactive)
C/C(O)=C(\C#N)C(=O)Nc1ccc(C(F)(F)F)cc1,–,8.91 µM (active),–
OCCOc1ccc(/C(=C(/CCCl)c2ccccc2)c2ccccc2)cc1,–,inactive,–
CC(C)C[C@H](NC(=O)CNC(=O)c1cc(Cl)ccc1Cl)B1OC(=O)C(CC(=O)O)(CC(=O)O)O1,–,0.794 µM (active),–
COc1ccc2c(c1)OC(C)(C)C(c1ccccc1)C2c1ccc(OCCN2CCCC2)cc1 (configuration not stated),–,–,-6.68% (inactive)
COc1cc2c(cc1O)CCN[C@]21CS[C@@H]2c3c(OC(C)=O)c(C)c4c(c3[C@H](COC1=O)N1[C@@H]2[C@H]2c3c(cc(C)c(OC)c3O)C[C@@H]([C@@H]1O)N2C)OCO4,–,–,-20.3% [at 11.3 µM] (inactive)
CC[C@@]1(O)C(=O)OCc2c1cc1n(c2=O)Cc2cc3c([N+](=O)[O-])cccc3nc2-1,–,–,-32% [at 114 µM] (inactive)

# Assay: Primary qHTS to identify inhibitors of SARS-CoV-2 cell entry (AID 1645846); also: nearly all actives have a fitted effect of over 45% in size
# Details: SARS-CoV-2 pseudovirus cell entry assay, luminescence; activity change, negative = inhibition: at 57.1 µM (top of the series) unless noted
# Method in brief: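 Inhibition of spike-mediated entry was scored in human ACE2-transfected Expi293F cells. Particles were MLV-pseudotyped with Wuhan-Hu-1 S carrying a 19-aa C-terminal deletion; signal was luciferase after two days, scaled between spike PP and fusion-protein-free PP.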
SMILES,"activity change, negative = inhibition",outcome,Potency
CNC(C)C(O)c1ccccc1 (configuration not stated),-30.3%,–,–
C(=C\c1ccncc1)/c1ccccc1,–,inactive; activator; fitted 1.4125 uM [at 114 µM],–
COc1cc(CNC(=O)CCCC/C=C/C(C)C)ccc1O,-28.1% and -35.9%,–,–
Nc1nc(NC2CC2)c2ncn([C@H]3C=C[C@@H](CO)C3)c2n1,–,inactive,–
CN(C)C/C=C/C(=O)Nc1cc2c(Nc3ccc(F)c(Cl)c3)ncnc2cc1OC1CCOC1 (configuration not stated),–,–,10 µM (active)
CO[C@H](C(=O)[C@@H](O)[C@@H](C)O)C1Cc2cc3cc(O[C@H]4C[C@@H](O[C@H]5C[C@@H](O)[C@H](O)[C@@H](C)O5)[C@@H](O)[C@@H](C)O4)c(C)c(O)c3c(O)c2C(=O)[C@H]1O[C@H]1C[C@@H](O[C@H]2C[C@@H](O[C@H]3C[C@](C)(O)[C@H](O)[C@@H](C)O3)[C@H](O)[C@@H](C)O2)[C@H](O)[C@@H](C)O1 (some centres not stated),-92.7%,–,–
OCCOc1ccc(/C(=C(/CCCl)c2ccccc2)c2ccccc2)cc1,-9.9% and -6.02%,–,–
C[C@H]1O[C@@H](O[C@H]2[C@@H](O)C[C@H](O[C@H]3[C@@H](O)C[C@H](O[C@H]4CC[C@@]5(C)[C@H](CC[C@@H]6[C@@H]5C[C@@H](O)[C@]5(C)[C@@H](C7=CC(=O)OC7)CC[C@]65O)C4)O[C@@H]3C)O[C@@H]2C)C[C@H](O)[C@@H]1O,-96.3% and -94.1%,–,–
CC(C)C[C@H](NC(=O)CNC(=O)c1cc(Cl)ccc1Cl)B1OC(=O)C(CC(=O)O)(CC(=O)O)O1,-97.4%,–,–
COc1ccc2c(c1)OC(C)(C)C(c1ccccc1)C2c1ccc(OCCN2CCCC2)cc1 (configuration not stated),–,–,15.8 µM (active)
COc1cc2c(cc1O)CCN[C@]21CS[C@@H]2c3c(OC(C)=O)c(C)c4c(c3[C@H](COC1=O)N1[C@@H]2[C@H]2c3c(cc(C)c(OC)c3O)C[C@@H]([C@@H]1O)N2C)OCO4,-92.8% [at 11.3 µM],–,–
CO[C@H]1C[C@@H]2CC[C@@H](C)[C@@](O)(O2)C(=O)C(=O)N2CCCC[C@H]2C(=O)O[C@H]([C@@H](C)C[C@@H]2CC[C@@H](O)[C@H](OC)C2)CC(=O)[C@H](C)/C=C(\C)[C@@H](O)[C@@H](OC)C(=O)[C@H](C)C[C@H](C)/C=C/C=C/C=C/1C,–,–,20 µM (active)
CC[C@@]1(O)C(=O)OCc2c1cc1n(c2=O)Cc2cc3c([N+](=O)[O-])cccc3nc2-1,-97% [at 114 µM],–,–
CC(=O)OC1CC(OC2C(O)CC(OC3C(O)CC(OC4CCC5(C)C(CCC6C5CCC5(C)C(C7=CC(=O)OC7)CCC65O)C4)OC3C)OC2C)OC(C)C1O (configuration not stated),-96.7%,–,–
COc1cc([C@@H]2c3cc4c(cc3C(O[C@@H]3O[C@@H]5CO[C@@H](c6cccs6)OC5[C@H](O)[C@H]3O)C3COC(=O)[C@@H]32)OCO4)cc(OC)c1O (some centres not stated),-95.7%,–,–

# Assay: VSVG counterscreen qHTS to identify inhibitors of SARS-CoV-2 cell entry (AID 1645847); also: nearly all actives have a fitted effect of over 65% in size
# Details: VSV-G pseudotyped particle entry, luciferase; series mostly up to 57.2 µM; activity change, negative = inhibition: at the top concentration
# Method in brief: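 Luminescence from a luciferase reporter, normalised to bald particle and VSV-G pseudotyped particle wells, is the read-out. Cells are HEK293 expressing human ACE2, exposed to compound 1 h before a 48 h particle infection at 37 °C.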
row,SMILES,Potency
1,CO[C@H](C(=O)[C@@H](O)[C@@H](C)O)C1Cc2cc3cc(O[C@H]4C[C@@H](O[C@H]5C[C@@H](O)[C@H](O)[C@@H](C)O5)[C@@H](O)[C@@H](C)O4)c(C)c(O)c3c(O)c2C(=O)[C@H]1O[C@H]1C[C@@H](O[C@H]2C[C@@H](O[C@H]3C[C@](C)(O)[C@H](O)[C@@H](C)O3)[C@H](O)[C@@H](C)O2)[C@H](O)[C@@H](C)O1 (some centres not stated),0.152 µM (active)
2,CC[C@@]1(O)C(=O)OCc2c1cc1n(c2=O)Cc2cc3c([N+](=O)[O-])cccc3nc2-1,0.0221 µM (active)
3,COc1cc([C@@H]2c3cc4c(cc3C(O[C@@H]3O[C@@H]5CO[C@@H](c6cccs6)OC5[C@H](O)[C@H]3O)C3COC(=O)[C@@H]32)OCO4)cc(OC)c1O (some centres not stated),0.0429 µM (active)
